# From PubChem BioAssay AID977606 (Broad Institute, 2014)
# The whole screen tested about 1,500 compounds, of which about 430 (29%) were called active. How the calls were made is not given here. Only a sample is shown. Measured potencies and affinities stand elsewhere.
# Assay: insulin secretion activators without glucose, dose response, counter-screen for glucose-dependent insulin secretion activators, cell-based, INS-1E, Gaussia luciferase, luminescence, cherry-pick (AID 977606)
# Conditions: INS-1E Gaussia luciferase insulin secretion, no glucose, 100% = twice neutral-control luminescence; series mostly up to 35 µM
row,SMILES,outcome
1,O=C(OCc1c(-c2ccccc2)ncc2ccccc12)c1cccs1,inactive
2,O=C(NCc1ccco1)c1ccc2c(=O)n(CCC3=CCCCC3)c(=O)[nH]c2c1,inactive
3,Cc1c(CC(=O)O)c(=O)oc2c(C)c(OCc3ccccc3Br)ccc12,inactive
4,N#Cc1c(N)n(C2CCCCC2)c2nc3ccccc3nc12,inactive
5,COc1ccc(-n2c(O)cnc2Nc2nc(C)cc(C)n2)cc1OC,inactive
6,CCn1ccc(C(=O)Nc2ccccc2SC)n1,inactive
7,COc1ccc(CNC(=O)COC(=O)c2cc(C)nc3ccccc23)cc1,inactive
8,CCOC(=O)Cn1c(=O)n(Cc2ccc(OC)cc2)c(=O)c2cccnc21,inactive
9,Cc1ccc(NC(=O)[C@@H](Cc2ccccc2)NC(=O)[C@H]2O[C@@H](n3ccc(=O)[nH]c3=O)[C@H](O)[C@@H]2O)cc1C,inactive
10,CNc1nc(N)c(C(=O)C(C)(C)C)s1,inactive
11,COCCn1c(=S)[nH]c2sc3c(c2c1=O)CCCC3,inactive
12,COc1ccc(OC)c(C2=Nn3c(nnc3-c3ccncc3)SC2)c1,inactive
13,CC(C)Cn1c(=O)n(C)c(=O)c2[nH]cnc21,inactive
14,O=C(NCC1CCCO1)C1CCC(N2C(=O)c3ccccc3C2=O)CC1 (stereo not given),inactive
15,CC(C)NC(=O)C1(C)CN(S(C)(=O)=O)CC(=O)N1CCCN1CCOCC1 (stereo not given),inactive
16,O=C(CC1SC2=NCCN2C1=O)Nc1ccc(Br)cc1 (stereo not given),inactive
17,O=C(NC1CCCC1)C(C1CC1)n1c(-c2ccccn2)nc2ccccc21 (stereo not given),inactive
18,COc1ccc(C(O)c2nccc3cc(OC)c(OC)cc23)cc1OC (stereo not given),inactive
19,COc1ccc(/C=N/NC(=O)c2cc(-c3ccc4c(c3)OCO4)n[nH]2)cc1OC,inactive
20,O=C(NN=C1CCCC1)c1cc(-c2ccccc2)n[nH]1,inactive
21,Cc1cccc(CN2C(=O)CSc3ccc(C(=O)NC4CC4)cc32)c1,inactive
22,CNc1nc(Sc2ccccc2)cc(C(F)(F)F)n1,inactive
23,CCOC(=O)c1cnc2ccc(Cl)cc2c1Nc1ccc(S(=O)(=O)Nc2ncccn2)cc1,inactive
24,CC(=O)c1cccc(Nc2ncnc3ccc(Br)cc23)c1,inactive
25,COc1ccc(/C(C)=N/Nc2ccc(C(=O)O)cc2)cc1OC,inactive
26,Cc1ccnc(NC(=O)Nc2ccc(Br)cc2Cl)c1,inactive
27,COc1ccc(Cl)cc1C(=O)Nc1cccc(-c2ccc3nncn3n2)c1,inactive
28,Cc1cc(C(=O)Nc2cccc(O)c2)c(C)o1,inactive

row,SMILES,outcome
1,COc1ccc(CCN(C)C(=O)CCNS(=O)(=O)c2ccccc2C(F)(F)F)cc1OC,inactive
2,COc1nc(-c2ccccc2)c2cc(C)ccc2n1,inactive
3,NNc1nc(-c2ccccc2)c2ccccc2n1,inactive
4,NC(=O)c1cc2cc(Cl)ccc2o/c1=N/NC(=O)c1cccs1,inactive
5,COc1ccc(/C=C2/SC(=O)N(NS(=O)(=O)c3ccccc3)C2=S)cc1OC,inactive
6,CCc1nc2ccc(C(=O)N(C)CCCN(C)C)cn2c1N(C=O)CCC(C)C,inactive
7,CCCc1cc2c(OC)ccc(O)c2c(=O)n1C,inactive
8,CC(=O)Nc1ccc(Cl)c(-c2nc3ncccc3o2)c1,inactive
9,CCn1nc(C(=O)Nc2ccc3nc(C)sc3c2)c2ccccc2c1=O,inactive
10,CNc1cc(-c2ccc(OC)c(OC)c2)ncn1,inactive
11,CC(C)c1c(C(=O)N/N=C/c2cccc3ccccc23)nnn1-c1nonc1N,inactive
12,CC(C)Nc1nc(NC(C)(C)C)nc(Oc2ccc(=O)n(C)n2)n1,inactive
13,COc1cc2c(cc1OC)-c1cc(Nc3ccc(C)cc3)nc(=O)n1CC2,inactive
14,COc1ccc(OC)c(N(CC(=O)NN=C2CCN(C)CC2)S(=O)(=O)c2ccccc2)c1,inactive
15,CCCCC(=O)Nc1ccc(C(=O)NNC(=O)c2ccc(C)c(Br)c2)cc1,inactive
16,COc1ccc(/C=N/n2c(-c3n[nH]c4c3CCC4)n[nH]c2=S)cc1OC,inactive
17,COc1ccc(C(=O)NCC(=O)OCC(=O)Nc2sccc2C#N)cc1OC,inactive
18,NC(=O)c1ccsc1NC(=O)COC(=O)CNC(=O)c1ccc(Cl)cc1,inactive
19,Cc1cc2oc(=O)cc(CN3CCOCC3)c2c(C)c1Cl,inactive
20,c1ccc2c(NCC3CCCO3)nc(N3CCCCC3)nc2c1 (stereo not given),inactive
21,COc1cc(C2N(C)CCC3(OCCO3)C2(C)C)cc(OC)c1OC (stereo not given),inactive
22,CCOc1ccc2oc(C(=O)N(C)CCc3ccc(OC)c(OC)c3)c(C)c2c1,inactive
23,COc1ccc(-c2cc3nc4ccccc4n3c(N)c2C#N)cc1,inactive
24,O=C(NCCCNc1ccnc2cc(Cl)ccc12)c1ccccc1F,inactive
25,COc1ccc(C(=O)Cc2cc3cccc(OC)c3oc2=O)cc1,inactive
26,COc1cccc(NC(=O)CN(C)C(=O)Cn2[nH]c(=O)c3ccccc3c2=O)c1,inactive
27,CCn1c(=O)[nH]c(=O)c2c(N)c(C(=O)c3cc(F)ccc3F)sc21,inactive
